In the library only some 9.4% were active in any assay of this set; here they are far more common.
ELG1 DNA repair: inhibitors of ELG1-dependent DNA repair in HEK293T cells; HEK293T ELG1-luciferase reporter, luminescence, 16 h; DNA damage induced by 5-fluorouridine; Potency, µM (series often up to 46.1 µM), inactives show at the top dose activity change, negative = inhibition, usual class: inhibitors; hit rate 2.3% among 330,000; AID 504467; further: on the % scale 0 is the no-effect control and ±100 the full control effect; nearly all actives have a fitted effect of over 55% in size
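Quantitative HTS, concentration-response format. 2,000 cells/well co-treated with 5-fluorouridine and compound, 16 hr in 5% CO2 at 37 °C; ONE-Glo luminescence read after 30 min.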
ELG1 genotox: genotoxicity induction in ELG1-luciferase HEK293T cells. HEK293T ELG1-luciferase reporter, luminescence, 16 h. Potency, µM (doses to about 46 µM), for inactives: at the highest dose activity change, positive = activation, usual class: activators. hit rate 1.3% among 330,000; further: % of control where 0% means no effect; nearly all actives have a fitted effect of over 60% in size
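HEK293T cells expressing luciferase-tagged ELG1 were treated with compound or DMSO for 16 hr at 37°C. Luciferase activity was then read after 30 min with ONE-Glo at room temperature; rising signal flags genetic stress.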
FLuc counter: counter-screen for miR-21 project: firefly luciferase inhibitors or activators; P08659; purified FLuc, Km substrates, luminescence inhibition; Potency, µM (series often up to 57.5 µM), for inactives: at the top dose activity change, negative = inhibition, usual class: inhibitors; hit rate 6.9% among 360,000; AID 588342;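 further: plate controls were vehicle for no effect and reference inhibitor for full effect; nearly all actives have a fitted effect of over 55% in size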
Target sequence (P08659 whole entry, looked up): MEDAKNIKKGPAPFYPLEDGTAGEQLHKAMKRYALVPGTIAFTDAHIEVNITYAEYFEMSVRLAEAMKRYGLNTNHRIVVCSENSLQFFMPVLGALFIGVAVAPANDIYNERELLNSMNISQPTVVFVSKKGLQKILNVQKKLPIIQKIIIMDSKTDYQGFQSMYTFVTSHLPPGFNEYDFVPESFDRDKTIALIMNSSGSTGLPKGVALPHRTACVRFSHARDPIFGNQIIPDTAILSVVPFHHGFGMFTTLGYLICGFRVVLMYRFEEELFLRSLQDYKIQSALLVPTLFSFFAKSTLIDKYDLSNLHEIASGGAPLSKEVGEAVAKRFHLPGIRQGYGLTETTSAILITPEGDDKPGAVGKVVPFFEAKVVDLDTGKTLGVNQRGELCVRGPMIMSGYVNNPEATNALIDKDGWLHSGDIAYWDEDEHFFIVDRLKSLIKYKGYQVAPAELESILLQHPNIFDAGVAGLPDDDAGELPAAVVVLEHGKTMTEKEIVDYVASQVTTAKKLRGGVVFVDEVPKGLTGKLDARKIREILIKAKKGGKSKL
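Biochemical qHTS of compounds, final roughly 60 µM downward over six points, against 10 nM purified firefly luciferase using Km concentrations of substrates (10 uM D-luciferin, 10 uM ATP) in Tris acetate pH 7.5 buffer; luminescence output.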
Rab9 prom act: Rab9 promoter activation; Huh7 Rab9 promoter-luciferase reporter, luminescence, 24 h; Potency, µM (titrated, usually from 9.22 µM), inactives show at the top dose activation, negative = inhibition, most hits filed as activators; hit rate 2.8% among 320,000; AID 485297; further: % of control where 0% means no effect; nearly all actives have a fitted effect of over 60% in size
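Luminescence from Amplite-detected luciferase (10 minutes, ambient) reports Rab9 promoter activation. Before that, stable Rab9-luciferase Huh7 cells (1500/well, reduced-serum OP-MEM I plus 10% FBS) were exposed to compound for 24 hours at 37C.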
SMN2 splice up: increases expression of the SMN2 splice variant | hit rate 2.8% among 210,000 | Potency, µM (top dose mostly 46.1 µM), for the others: top-dose activity change, positive = activation, most hits filed as activators | HEK293 SMN2-luciferase splicing reporter, luminescence, 30-36 h; further: % of control where 0% means no effect; nearly all actives have a fitted effect of over 55% in size
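qHTS luciferase splicing reporter: luminescence rises when SMN2 exon 7 is included in transfected HEK293 cells. Compound exposure lasted 30-36 h at 37C, with 4.5 mM final sodium butyrate as control, followed by a ONE-Glo read.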
NPC1 promoter act: activates the NPC1 promoter; Potency, µM (titrated, usually from 9.22 µM), for the others: top-dose activation, actives largely listed as activators; Huh7 NPC1 promoter luciferase reporter, 24 h; AID 485313; hit rate 2.4% among 320,000; further: % of control where 0% means no effect; nearly all actives have a fitted effect of over 60% in size
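Readout is luciferase luminescence, reflecting NPC1 promoter activation in stably transfected Huh7 cells after 24 h compound exposure at 37 °C in reduced-serum medium with 10% FBS.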
An asterisk follows results filed as active; ? = inconclusive; . = no result shown; [ ] = remark or other dose. The call rests on the fitted dose curve; in most records, active means well fitted curve in the direction sought with a large enough effect; inconclusive means small, poorly fitted or top-dose-only effect, or another doubt; inactive means no such curve, though single readings can be large; an effect the other way counts as inactive or inconclusive. Potency means the concentration at half of the fitted maximal effect.

SMILES | ELG1 DNA repair | ELG1 genotox | FLuc counter | Rab9 prom act | SMN2 splice up | NPC1 promoter act
Cc1cccc(N2CCN(C(=O)c3c(C)nn(Cc4ccccc4Cl)c3C)CC2)c1C | 21µM* | -12% | 1% | -10% | -18% | 1%
CC(=O)c1c(C)[nH]c(C(=O)OCC(=O)Nc2cccc(S(=O)(=O)N3CCCC3)c2)c1C | ? | 1% | -20% | -17% | -66% | -9%
CC(C)(O)C(=O)N/N=C\c1ccc(OC/C=C/c2ccccc2)cc1 | ? | 4% | 0% | 6% | . | 0%
Cc1cc(NC(=O)C2CCCO2)ccc1Br (configuration not stated) | 16% | 4% | 0% | 0% | 1% | -8%
Cc1csc(NC(=O)CCc2c(C)nc3cc(-c4ccc(Cl)cc4)nn3c2C)n1 | ? | -15% | 11µM* | -2% | -83% | 1%
C[C@H](NC(=O)c1[nH]cnc1C(=O)Nc1ccc(CNC(=O)OC(C)(C)C)cc1)C(=O)OC(C)(C)C | 16µM* | -13% | 0% | -2% | . | -3%
Cc1cc(C)cc(OCC(=O)Nc2ccc3c(c2)OCCO3)c1 | 0% | -12% | ? | 14% | -17% | 1%
COc1ccc(CN2CCN(S(=O)(=O)c3ccc(NC(C)=O)cc3)CC2)cc1OC | -23% | -2% | -2% | 2% | -34% | -14%
COc1ccc(S(=O)(=O)c2c(Nc3c(C)cccc3C)sc(C(=O)c3ccc(F)cc3)c2N)cc1 | . | . | -3% | . | . | .
CC#CCC1(C(=O)OC)C(=O)NC[C@H]1c1ccccc1 (some centres not stated) | . | . | . | . | -7% | .
O=C(CSc1ncccc1-c1nc2ccccc2[nH]1)NCc1ccco1 | 0% | ? | 24µM* | 26% | -13% | 20%
Cc1ccc(C)c(Cn2c(=O)n(C(C)C)c(=O)c3oc4ccccc4c32)c1 | . | . | 1% | . | . | .
CS(=O)(=O)c1cccc(C(=O)OCC(=O)c2ccc3c(c2)OCCO3)c1 | 24% | 4% | 1.7µM* | 10% | . | 0%
Cc1cc(NC(=O)CC#N)n(-c2nc3ccccc3[nH]2)n1 | 12µM* | -4% | 2% | 0% | . | 5%
Cc1ccc(-c2csc3nc[nH]c(=S)c23)cc1 | ? | -2% | 2% | -3% | -80% | -4%
COc1cccc(N2CC(NC(=O)COc3ccc4ccccc4c3)CC2=O)c1 (configuration not stated) | . | . | 1% | . | . | .
Cc1cccc(CNC(=O)Cn2ccc3cc(S(=O)(=O)N4CCC(C)CC4)ccc32)c1 | . | . | 2% | . | . | .
Cc1csc(NC(=O)c2ccc(C(=O)Nc3nc(C)cs3)cc2)n1 | ? | 2% | -8% | 9% | . | 5%
Cn1cnnc1SCC(=O)c1cc2ccccc2o1 | 4% | 1% | -3% | -1% | 6% | -1%
O=C(Nc1cccc(-c2nc3ccccc3s2)c1)C1=COCCO1 | 2% | 10% | 17µM* | -2% | 21% | -5%
CC(C)c1ccc(NC(=O)COc2ccc(F)cc2C(=O)c2cnn(-c3ccccc3)c2)cc1 | ? | 16% | 9.5µM* | ? | ? | 0%
Cn1c(=O)n(C)c2cc(S(=O)(=O)NCc3ccccc3)ccc21 | ? | -1% | 4% | 2% | -16% | 1%
CCOC(=O)CNC(=O)Nc1nnc(-c2ccc(OCC)cc2)o1 | 23% | 8% | 12µM* | 3% | -7% | 23%
COc1ccccc1C(=O)Nc1ccc2c(c1)CCCN2C(=O)c1cccs1 | ? | -7% | 17µM* | 15% | . | 0%
COc1ccc(C2CC(c3ccc(OC)c(OC)c3)=NN2S(C)(=O)=O)cc1 (configuration not stated) | ? | ? | 8.5µM* | 0.5µM* | . | 1µM*
SMILES | ELG1 DNA repair | ELG1 genotox | FLuc counter | Rab9 prom act | SMN2 splice up | NPC1 promoter act
COc1ccc(-c2nc(-c3ccccc3)c(-c3cccs3)[nH]2)cc1OC | 15µM* | -28% | ? | 0% | 20% | 9%
O=C(Nc1ccccc1F)Nc1ccc([N+](=O)[O-])cc1Cl | ? | 4% | ? | 4µM* | . | ?
CC(C)c1ccc(OCC(=O)Nc2ccncc2)cc1 | 10% | 3% | 5.4µM* | 0% | . | 4%
COc1ccc(N2CC(NC(=O)/C=C\c3ccc4c(c3)OCO4)CC2=O)cc1 (configuration not stated) | . | . | -13% | . | . | .
O=C(O)c1cccc(NC(=O)c2cccc(S(=O)(=O)N3CCc4ccccc43)c2)c1 | ? | 5% | 21µM* | 3% | . | 14%
COc1ccc(S(=O)(=O)Nc2cccc(-c3ccc(N4CCCCC4)nn3)c2)cc1F | . | . | 2.7µM* | . | . | .
COC(=O)c1ccc(NC(=O)Cn2c(=O)oc3ccccc32)cc1 | . | . | 4% | . | 0% | .
O=C(/C=C/c1ccc(OCCCF)cc1)Nc1ccnc(-c2cccnc2)n1 | 7.3µM* | -5% | ? | -1% | -36% | -2%
O=c1c(N2CCc3ccccc3C2)csc2ccc(Br)cc12 | . | . | 9.5µM* | . | . | .
O=C(CNC(=O)c1cccs1)OCc1c(F)cccc1Cl | 3% | ? | 15µM* | -1% | . | 0%
COc1ccc(Br)cc1C1Nc2cccc3cccc(c23)N1 | -9% | ? | -20% | 23% | . | ?
NC(=O)c1c(NC(=O)c2ccc([N+](=O)[O-])o2)sc2c1CCCC2 | -7% | 1% | -15% | 11% | . | 15%
CC(=O)N/N=C\c1cccc(OC/C=C/c2ccccc2)c1 | ? | ? | 11µM* | 0.45µM* | . | 0.4µM*
O=C(N/N=C/c1ccc(F)cc1)c1ccccc1 | ? | ? | 12µM* | 2µM* | 18µM* | 2.8µM*
Cc1cc(C)cc(NS(=O)(=O)c2ccc(-c3cc(C)no3)cc2)c1 | . | . | 1% | . | . | .
Cc1c(Cl)ccc2sc(NC(=O)c3ccco3)nc12 | ? | ? | 5.4µM* | 4µM* | . | 2.8µM*
CC(=O)N1N=C(c2ccc3ccccc3c2)OC1(C)C | 2% | 0% | ? | -2% | -16% | -4%
O=C(Nc1ccccc1O)c1ccc(NC(=O)C2CC2)cc1 | ? | 21µM* | 12µM* | 2.8µM* | . | 3.5µM*
Fc1ccc(/C=N/Nc2ccccn2)cc1 | ? | ? | 11µM* | 3.5µM* | 81% | 28%
N/C(=N\OC(=O)c1ccco1)c1cccnc1 | ? | ? | ? | -2% | 7% | 7%
N#Cc1nc(-c2ccc(OCc3ccccc3)cc2)oc1NCc1cccnc1 | ? | -16% | ? | 1% | -27% | 0%
